Lmaj promast: reduces viability of Leishmania major promastigotes. resazurin fluorescence viability. inhibition, % at 10 µM. actives 9% (n = 200,000); in the data active = inhibition above about 50%;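 also: promastigotes grown with compound for 44 hours at 28 °C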
p97 inhibitor: human p97 ATPase inhibition | P55072 | inhibition, % at 8 µM | recombinant p97 ATPase, Kinase-Glo ATP luminescence, 3 h | actives 0.42% (n = 220,000); in the data active = inhibition above about 15%;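 also: 0% = DMSO vehicle and 100% = wells lacking enzyme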
Insulin prom inh: TRM-6 insulin promoter activity inhibition. TRM-6 cells (human fetal islet line), insulin promoter-eGFP reporter, imaging; reporter expression induced with tamoxifen. actives 0.9% (n = 130,000). inhibition, % at 2 µM;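 active = inhibition above the mean plus 3 SD, with well images judged a real hit on visual review, cut at about 60% in these data, passing the limit was not always enough; inconclusive = inhibition over the cutoff but images rejected on review; inactive = inhibition not above the cutoff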
PTEN del growth: growth suppressors of cells with PTEN tumor suppressor deletion. HCT116 PTEN-null viability, CellTiter-Glo, 60 h; stronger effect = lower value. viability, % at 10 µM. actives 1.2% (n = 140,000). AID 827;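 active = viability at or below a set limit, 4 SD under the median of all tested compounds, cut at about 3.7% in these data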;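 also: PTEN knockout HCT116 line with beta catenin targeted HCT116 as companion control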
ROMK mod: modulators of human ROMK potassium channel | P48048 | Tet-inducible ROMK, thallium flux fluorescence; actives lie on both sides | B-score at 10 µM | actives 2% (n = 130,000);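 active = signal ratio slope over the read window, or its plate-corrected B-score, at least 3 SD from the plate mean, either direction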;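 also: B-score of the F/F0 ratio slope over 7 to 12 s after thallium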
Target sequence (P48048 whole entry, looked up): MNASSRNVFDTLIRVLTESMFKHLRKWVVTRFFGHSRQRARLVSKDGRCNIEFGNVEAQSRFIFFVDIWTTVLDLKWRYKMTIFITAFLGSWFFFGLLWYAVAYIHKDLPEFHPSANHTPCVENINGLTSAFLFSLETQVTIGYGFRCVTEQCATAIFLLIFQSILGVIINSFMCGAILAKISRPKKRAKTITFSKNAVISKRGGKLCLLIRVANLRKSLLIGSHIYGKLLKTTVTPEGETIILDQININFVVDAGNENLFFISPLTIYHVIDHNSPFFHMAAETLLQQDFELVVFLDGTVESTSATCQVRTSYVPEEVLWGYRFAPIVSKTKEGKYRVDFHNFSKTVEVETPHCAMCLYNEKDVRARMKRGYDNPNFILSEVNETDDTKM
HCT116 bCat-KO: beta-catenin-lacking colon tumor cell growth suppression. HCT116 beta-catenin knockout viability, CellTiter-Glo, 60 h; stronger effect = lower value. viability, % at 10 µM. actives 1.5% (n = 140,000). AID 818;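 active = viability at or under a set limit, the compound median less 4 SD, cut at about 6% in these data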;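 also: 0% = Hyamine 1622 control at 20 µM and 100% = untreated cell control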
ROMK hit retest: retested hit modulating human ROMK potassium channel; shares compounds with ROMK mod; ROMK thallium flux, fluorescence ratio; stronger effect = lower value; normalized thallium flux (F/F0 slope) at 10 µM; actives 54% (n = 3,000); AID 1917;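 active = Flux at 10 µM at least 3 SD below or above vehicle control mean in one or both replicates; inconclusive = no clear call, values can overlap the other calls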
* hit, by the source's call; ? = inconclusive; nt = no result shown. An excerpt weighted towards active compounds, which were near 10% of everything screened.

SMILES | Lmaj promast | p97 inhibitor | Insulin prom inh | PTEN del growth | ROMK mod | HCT116 bCat-KO | ROMK hit retest
COc1cc(C2NC(=O)NC(C)=C2[N+](=O)[O-])cc(OC)c1OC (centres undefined) | nt | 4 | nt | nt | 0.5 | nt | nt
Cc1c2c(n3c(nc4ccccc43)c1C#N)N(CCN(C)C)CC2 | 11 | 3 | -82 | nt | -0.31 | nt | nt
COc1ccc(NC(=O)Nc2ccc(F)cc2)c(C)c1 | 2 | 5 | nt | nt | -2.1* | nt | 0.075
O=C(O)c1[nH]c2ccccc2c1C=NCc1ccccc1Cl | -9 | 3 | 53 | nt | -0.78 | nt | nt
CCC(C)NCCC(=O)Nc1ccc(Cl)c(S(=O)(=O)Nc2ccc(Cl)cc2)c1 (centres undefined) | 32 | -6 | nt | nt | -4.1* | nt | 0.064*
COc1ccc(C(=O)NC(=S)Nc2ccc(Cc3ccncc3)cc2)cc1 | 8 | 0 | 6 | nt | nt | nt | nt
CC1=NN(c2cccc(C(=O)O)c2)C(=O)/C1=C\C=C/c1ccccc1 | 100* | 3 | -17 | nt | -8.3* | nt | 0.047*
Cc1nn(Cc2c(F)c(F)c(F)c(F)c2F)c(C)c1NC(=O)c1cccc(COc2ccc(Cl)cc2)c1 | -2 | 1 | nt | 79 | 0.12 | 85 | nt
CCCCN(c1ccccc1)S(=O)(=O)c1cccc2cccnc12 | nt | 3 | nt | nt | nt | nt | nt
CC(C)C(=O)NNC(=O)c1cc2sccc2s1 | nt | 7 | nt | nt | nt | nt | nt
Cc1cc(N2CCCC2)ccc1/C=C1\NC(=S)N(C)C1=O | 7 | 2 | nt | nt | -3.2* | nt | 0.025*
COc1ccc(CCN(Cc2nc3ccccc3c(=O)[nH]2)C(=O)c2ccco2)cc1 | -5 | -2 | 17 | 93 | nt | 93 | nt
CC(C)CC(=O)NC(=S)Nc1cccc(NC(=O)c2ccccc2Cl)c1 | 18 | 1 | -43 | 99 | 1.9 | 92 | nt
Cc1cc2cc(CN(Cc3ccco3)C(=O)NCc3ccccc3)c(=O)[nH]c2cc1C | 17 | -6 | nt | 88 | -5.2* | 92 | 0.059*
N#C/C(C(N)=O)=C1/CCc2ccccc2N1 | 2 | 2 | -23 | 81 | 4.7* | 87 | 0.088
CC(OC(=O)c1ccncc1)C(=O)Nc1cc(S(=O)(=O)N2CCCCC2)ccc1Cl (centres undefined) | -2 | 1 | 6 | 86 | -4.8* | 95 | 0.068*
O=C(NCc1ccccn1)C1CCN(S(=O)(=O)c2cc(Cl)ccc2Cl)CC1 | 2 | 4 | 18 | nt | -0.12 | nt | nt
CSc1ncccc1C(=O)Nc1nc2ccc(Oc3ccccc3)cc2s1 | 0 | 2 | nt | 70 | -0.014 | 77 | nt
CC(=O)c1ccc(N/N=C(/C(N)=O)C2=NC(C)(C)Cc3ccccc32)cc1 | 32 | 2 | -8 | 18 | -5.4* | 22 | 0.049*
O=C(Nc1ccc(Cl)cc1)N1CCN(c2ccccc2)CC1 | 6 | -4 | 62 | 80 | nt | 96 | nt
Oc1ccc(/C=N/Nc2ncnc3c2ncn3Cc2ccccc2)cc1O | 7 | 4 | 10 | 17 | nt | 26 | nt
Cc1cc(N2CCCCC2)nc(NCc2ccccc2)n1 | 75* | -3 | -3 | 8 | nt | 6.0* | 0.065*
CC1=Nc2cc(C(=O)NCCCOC(C)C)ccc2Sc2ccccc21 | 0 | -1 | -67 | nt | 2.9* | nt | 0.091
COc1ccc2nc(/C=N/NC(=O)[C@@H]3CCCN3C(=O)OC(C)(C)C)ccc2c1 | nt | 7 | nt | nt | nt | nt | nt
O=C(NC1CC1)C1CCN(C2CCN(C(=O)c3ccc4cccc(F)c4n3)CC2)CC1 | -2 | 2 | -28 | nt | 0 | nt | nt
SMILES | Lmaj promast | p97 inhibitor | Insulin prom inh | PTEN del growth | ROMK mod | HCT116 bCat-KO | ROMK hit retest
CCn1c(C(=O)N2CCC(C(=O)N3CCN(c4ccccn4)CC3)CC2)cc2sccc21 | -7 | 3 | nt | 73 | nt | 70 | 0.075
CN(C)c1nc(Oc2ccc(C(=O)OCC(=O)Nc3ccccc3)cc2)nc(N(C)C)n1 | -7 | -5 | 8 | 92 | nt | 91 | 0.08
Cc1cccc2sc(N(CCCN(C)C)C(=O)CCc3ccccc3)nc12 | 24 | 2 | nt | 1.9* | -2.1* | 1.6* | 0.064*
C=CCOc1ccc(/C=N/NC(=O)C(C)Sc2ccccn2)cc1OC (centres undefined) | 1 | -5 | 37 | 97 | -0.11 | 100 | nt
CCC(NC(=O)NCc1ccc2c(c1)OCO2)(C(F)(F)F)C(F)(F)F | 0 | 1 | 59 | 95 | 1.5* | 94 | 0.086
Cc1ccc2cc3c(N)c(C(=O)N4CC(=O)Nc5ccccc54)sc3nc2c1 | 0 | 0 | 7 | 15 | nt | 20 | 0.046*
CCCOC(=O)c1cc(-c2ccc(C=O)o2)ccc1Cl | 64* | 4 | nt | 86 | nt | 88 | 0.1*
Cc1ccc(C2C(C#N)=C(N)Oc3nc(-c4ccccc4)[nH]c32)o1 (centres undefined) | 14 | 4 | nt | 86 | nt | 90 | ?
O=C(N/N=C/c1ccc(O)cc1)c1cc(C23CC4CC(CC(C4)C2)C3)[nH]n1 | nt | 6 | nt | nt | nt | nt | 0.072
CCOc1ccc(CN2CCN(Cc3cccn3-c3ncccn3)CC2CCO)cc1 (centres undefined) | 2 | -1 | nt | nt | 0.59 | nt | nt
CN1CCN(/N=C/c2ccc(N(c3ccccc3)c3ccccc3)cc2)CC1 | 26 | -1 | nt | nt | 0.074 | nt | nt
O=C(Oc1c(Cl)cc(Cl)c2cccnc12)c1cccs1 | 17 | 2 | 29 | 12 | 0.0095 | 12 | nt
CCOC(=O)c1cc2c(=O)n3ccccc3nc2n(CCOC)c1=NC(=O)c1ccncc1 | 20 | -4 | 32 | 91 | -0.044 | 88 | nt
COc1ccc(/C=N/NC(=O)c2cccnc2)cc1COc1ccc([N+](=O)[O-])cc1 | nt | -2 | nt | nt | 4.7* | nt | 0.091
Cc1ccc2[nH]c3c(N4CCCCCC4)ncnc3c2c1 | 60* | 3 | 62 | 9 | -4* | 5.1* | 0.058*
CC(C)c1onc(C(=O)NC2CCCCC2)c1[N+](=O)[O-] | -1 | -2 | nt | nt | 0.23 | nt | nt
Cc1cnc(NC(=O)c2nn(C)cc2[N+](=O)[O-])s1 | -3 | -2 | nt | nt | 1.1 | nt | nt
O=C(O)c1cc2c(s1)-c1ccccc1OC2 | -4 | 5 | nt | 87 | nt | 89 | ?
Cc1cc2sc3nc(=O)n(-c4ccccc4)c(=O)n3c2cc1C | nt | -1 | nt | nt | nt | nt | nt
CCOc1cc(C2C(C#N)=C(N)OC3=C2C(=O)CC(C)(C)C3)cc([N+](=O)[O-])c1O (centres undefined) | -5 | 4 | -18 | nt | 0.45 | nt | nt
CCOC(=O)CC1CCCCN1Cc1nc(-c2ccc(F)c(OC)c2)oc1C (centres undefined) | 5 | 1 | nt | nt | -3* | nt | 0.06*
CCOC(=O)Cn1cc(/C=C/[N+](=O)[O-])c2ccccc21 | 36 | 1 | -21 | nt | -3.5* | nt | 0.036*
Cc1ccc(-c2ccc(/C=N/c3ncn[nH]3)o2)cc1Cl | 24 | 3 | -16 | 90 | 3.4* | 66 | 0.087
CCN1C(=O)C(CC(=O)Nc2ccc(F)cc2)N(Cc2ccco2)C1=S (centres undefined) | 7 | -2 | nt | nt | -0.057 | nt | nt
O=C(/C=C/c1cn(CC(O)CN2CCCCC2)c2ccccc12)c1ccccc1 (centres undefined) | nt | 12 | nt | nt | nt | nt | 0.057*
CCOc1cc(/C=C(\C#N)C(N)=O)ccc1OS(=O)(=O)c1ccccc1 | -1 | 0 | 7 | 88 | -5* | 85 | 0.033*
Cc1cc(C)c(S(=O)(=O)NCCc2ccccc2)c(C)c1 | -4 | -5 | nt | nt | -1.7 | nt | nt
CN(C(=O)CSCC(=O)O)C1CCCCC1 | -4 | 7 | -32 | 92 | nt | 89 | nt

Compound activity from PubChem.
